# Laboratory results from PubChem BioAssay AID1159580 (chemical genetic matrix, 2015).
# Out of some 5,500 compounds screened, about 2,000 (36%) were called active. Roughly 18% stayed inconclusive and do not appear here. The list shows a part of the results. Unmarked numbers belong to inactive results. Rule as the data show it: active = normalized growth mostly below about 0.91 (no sharp cut-off); inconclusive = no clear call, values can overlap the other calls; inactive = mostly above about 0.92.
# Assay: chemical genetic growth profiling, strain panel (AID 1159580);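 also: tested at 20 µM; growth read once vehicle control cultures reached saturation at 30 °C; 1 = growth at the plate median or of vehicle wells; lower values mean less growth of the strain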
# Conditions: growth OD
# [1] = S. cerevisiae deletion strains, locus YDL101C, strain DUN1, hits give low values
# [2] = S. cerevisiae deletion strains, locus YHR030C, strain SLT2, hits give low values
# [3] = S. cerevisiae deletion strains, locus YAL013W, strain DEP1, hits give low values
# [4] = S. cerevisiae deletion strains, locus YBR229C, strain ROT2, hits give low values
# [5] = S. cerevisiae deletion strains, locus YDL134C, strain PPH21, hits give low values
# [6] = S. cerevisiae deletion strains, locus YDR150W, strain NUM1, hits give low values
# [7] = S. cerevisiae deletion strains, locus YEL061C, strain CIN8, hits give low values
# [8] = S. cerevisiae deletion strains, locus YGR078C, strain PAC10, hits give low values
# [9] = S. cerevisiae deletion strains, locus YHR087W, strain rtc3, hits give low values
# [10] = S. cerevisiae deletion strains, locus YJR043C, strain POL32, hits give low values
# [11] = S. cerevisiae deletion strains, locus YJR075W, strain HOC1, hits give low values
# [12] = S. cerevisiae deletion strains, locus YLR039C, strain RIC1, hits give low values
# [13] = S. cerevisiae deletion strains, locus YLR058C, strain SHM2 (second series), hits give low values
# [14] = S. cerevisiae deletion strains, locus YLR085C, strain ARP6, hits give low values
# [15] = S. cerevisiae deletion strains, locus YLR262C, strain YPT6, hits give low values
# [16] = S. cerevisiae deletion strains, locus YML094W, strain GIM5, hits give low values
# [17] = S. cerevisiae deletion strains, locus YMR219W, strain ESC1, hits give low values
# [18] = S. cerevisiae deletion strains, locus YMR263W, strain SAP30, hits give low values
# [19] = S. cerevisiae deletion strains, locus YNL128W, strain TEP1, hits give low values
# [20] = S. cerevisiae deletion strains, locus YNL153C, strain GIM3, hits give low values
# [21] = S. cerevisiae deletion strains, locus YNL298W, strain CLA4 (second series), hits give low values
# [22] = S. cerevisiae deletion strains, locus YNL322C, strain KRE1, hits give low values
# [23] = S. cerevisiae deletion strains, locus YNR030W, strain Alg12, hits give low values
# [24] = S. cerevisiae deletion strains, locus YPL055C, strain LGE1, hits give low values
# [25] = S. cerevisiae deletion strains, locus YPL241C, strain CIN2, hits give low values
# [26] = S. cerevisiae deletion strains, locus YPR135W, strain CTF4, hits give low values
smiles,measurement,setting,value
O=C(Nc1cc(Cl)cc(Cl)c1)c1cc(Br)ccc1O,normalized growth,"S. cerevisiae deletion strains, locus YAR019C, strain CDC15, hits give low values",0.944
same,normalized growth,"S. cerevisiae deletion strains, locus YBL105C, strain PKC1, hits give low values",0.958
same,normalized growth,"S. cerevisiae deletion strains, locus YBR135W, strain CKS1, hits give low values",0.946
same,normalized growth,"S. cerevisiae deletion strains, locus YBR136W, strain MEC1, hits give low values",0.949
same,normalized growth,"S. cerevisiae deletion strains, locus YBR160W, strain CDC28, hits give low values",0.955
same,normalized growth,"S. cerevisiae deletion strains, locus YDL017W, strain CDC7, hits give low values",0.942
same,normalized growth,"S. cerevisiae deletion strains, locus YDL028C, strain MPS1, hits give low values",0.955
same,normalized growth,[1],0.985
same,normalized growth,"S. cerevisiae deletion strains, locus YDL108W, strain KIN28, hits give low values",0.953
same,normalized growth,"S. cerevisiae deletion strains, locus YDL132W, strain cdc53, hits give low values",0.933
same,normalized growth,"S. cerevisiae deletion strains, locus YDL214C, strain PRR2, hits give low values",0.849
same,normalized growth,"S. cerevisiae deletion strains, locus YDR052C, strain DBF4, hits give low values",0.925
same,normalized growth,"S. cerevisiae deletion strains, locus YDR054C, strain cdc34, hits give low values",0.939
same,normalized growth,"S. cerevisiae deletion strains, locus YDR226W, strain ADK1, hits give low values",0.935
same,normalized growth,"S. cerevisiae deletion strains, locus YDR477W, strain SNF1, hits give low values",0.872
same,normalized growth,"S. cerevisiae deletion strains, locus YER123W, strain YCK3, hits give low values",0.774
same,normalized growth,"S. cerevisiae deletion strains, locus YER133W, strain GLC7, hits give low values",0.831
same,normalized growth,"S. cerevisiae deletion strains, locus YFL009W, strain cdc4, hits give low values",0.936
same,normalized growth,"S. cerevisiae deletion strains, locus YFL029C, strain CAK1, hits give low values",0.942
same,normalized growth,"S. cerevisiae deletion strains, locus YFR003C, strain YPI1, hits give low values",0.949
same,normalized growth,"S. cerevisiae deletion strains, locus YFR019W, strain FAB1, hits give low values",0.91
same,normalized growth,"S. cerevisiae deletion strains, locus YFR028C, strain CDC14, hits give low values",0.94
same,normalized growth,"S. cerevisiae deletion strains, locus YGR040W, strain KSS1, hits give low values",0.888
same,normalized growth,"S. cerevisiae deletion strains, locus YGR052W, strain FMP48, hits give low values",0.847
same,normalized growth,"S. cerevisiae deletion strains, locus YGR092W, strain DBF2, hits give low values",0.405 (active)
same,normalized growth,[2],0.816 (active)
same,normalized growth,"S. cerevisiae deletion strains, locus YHR079C, strain IRE1, hits give low values",0.68
same,normalized growth,"S. cerevisiae deletion strains, locus YHR082C, strain KSP1, hits give low values",0.964
same,normalized growth,"S. cerevisiae deletion strains, locus YHR205W, strain SCH9, hits give low values",0.656
same,normalized growth,"S. cerevisiae deletion strains, locus YIL147C, strain SLN1, hits give low values",0.945
same,normalized growth,"S. cerevisiae deletion strains, locus YJL095W, strain BCK1, hits give low values",0.76
same,normalized growth,"S. cerevisiae deletion strains, locus YJL128C, strain PBS2, hits give low values",0.959
same,normalized growth,"S. cerevisiae deletion strains, locus YJL157C, strain FAR1, hits give low values",0.698 (active)
same,normalized growth,"S. cerevisiae deletion strains, locus YJR016C, strain ILV3, hits give low values",0.944
same,normalized growth,"S. cerevisiae deletion strains, locus YJR066W, strain TOR1 (second series), hits give low values",0.774
same,normalized growth,"S. cerevisiae deletion strains, locus YJR066W, strain TOR1, hits give low values",0.792
same,normalized growth,"S. cerevisiae deletion strains, locus YKL048C, strain ELM1, hits give low values",0.848
same,normalized growth,"S. cerevisiae deletion strains, locus YKL067W, strain YNK1, hits give low values",0.799
same,normalized growth,"S. cerevisiae deletion strains, locus YKL101W, strain HSL1, hits give low values",0.853
same,normalized growth,"S. cerevisiae deletion strains, locus YKL193C, strain SDS22, hits give low values",0.936
same,normalized growth,"S. cerevisiae deletion strains, locus YKL203C, strain TOR2, hits give low values",0.86
same,normalized growth,"S. cerevisiae deletion strains, locus YLR113W, strain HOG1, hits give low values",0.892
same,normalized growth,"S. cerevisiae deletion strains, locus YLR133W, strain CKI1, hits give low values",0.821
same,normalized growth,"S. cerevisiae deletion strains, locus YLR403W, strain SFP1, hits give low values",0.747
same,normalized growth,"S. cerevisiae deletion strains, locus YML070W, strain DAK1, hits give low values",0.872
same,normalized growth,"S. cerevisiae deletion strains, locus YMR001C, strain CDC5, hits give low values",0.941
same,normalized growth,"S. cerevisiae deletion strains, locus YMR205C, strain PFK2 (second series), hits give low values",0.858
same,normalized growth,"S. cerevisiae deletion strains, locus YMR277W, strain FCP1, hits give low values",0.945
same,normalized growth,"S. cerevisiae deletion strains, locus YNL006W, strain LST8, hits give low values",0.938
same,normalized growth,"S. cerevisiae deletion strains, locus YNL020C, strain ARK1, hits give low values",0.738
same,normalized growth,"S. cerevisiae deletion strains, locus YNL161W, strain CBK1, hits give low values",0.947
same,normalized growth,"S. cerevisiae deletion strains, locus YNL183C, strain NPR1, hits give low values",0.917
same,normalized growth,"S. cerevisiae deletion strains, locus YNL207W, strain RIO2, hits give low values",0.955
same,normalized growth,"S. cerevisiae deletion strains, locus YNL222W, strain SSU72, hits give low values",0.949
same,normalized growth,"S. cerevisiae deletion strains, locus YNL307C, strain MCK1 (second series), hits give low values",0.703
same,normalized growth,"S. cerevisiae deletion strains, locus YOL078W, strain AVO1, hits give low values",0.952
same,normalized growth,"S. cerevisiae deletion strains, locus YOL136C, strain PFK27, hits give low values",0.767
same,normalized growth,"S. cerevisiae deletion strains, locus YOR061W, strain CKA2, hits give low values",0.749
same,normalized growth,"S. cerevisiae deletion strains, locus YOR119C, strain RIO1, hits give low values",0.925
same,normalized growth,"S. cerevisiae deletion strains, locus YOR231W, strain MKK1, hits give low values",0.888
same,normalized growth,"S. cerevisiae deletion strains, locus YOR329C, strain SCD5, hits give low values",0.948
same,normalized growth,"S. cerevisiae deletion strains, locus YPL031C, strain PHO85, hits give low values",0.841
same,normalized growth,"S. cerevisiae deletion strains, locus YPL153C, strain RAD53, hits give low values",0.84
same,normalized growth,"S. cerevisiae deletion strains, locus YPL204W, strain HRR25, hits give low values",0.801
same,normalized growth,"S. cerevisiae deletion strains, locus YPL209C, strain IPL1, hits give low values",0.945
same,normalized growth,"S. cerevisiae deletion strains, locus YPL256C, strain CLN2, hits give low values",0.871
same,normalized growth,"S. cerevisiae deletion strains, locus YPR025C, strain CCL1, hits give low values",0.951
same,normalized growth,"S. cerevisiae deletion strains, locus YPR106W, strain ISR1, hits give low values",0.971
same,normalized growth,"S. cerevisiae deletion strains, locus YPR111W, strain DBF20, hits give low values",0.96
same,normalized growth,"S. cerevisiae deletion strains, strain NNK1, hits give low values",0.964
same,normalized growth,"S. cerevisiae deletion strains, strain TSCII, hits give low values",0.942
Nc1c(Cl)cc(C(=O)Nc2cc(Cl)cc(Cl)c2)cc1Cl,normalized growth,[3],0.897 (active)
same,normalized growth,[4],0.957
same,normalized growth,"S. cerevisiae deletion strains, locus YCL061C, strain MRC1, hits give low values",0.994
same,normalized growth,[1],1.02
same,normalized growth,[5],0.978
same,normalized growth,[6],0.934
same,normalized growth,[7],0.956
same,normalized growth,[8],0.977
same,normalized growth,[2],0.496 (active)
same,normalized growth,[9],0.935
same,normalized growth,[10],0.907 (active)
same,normalized growth,[11],0.97
same,normalized growth,[12],0.77 (active)
same,normalized growth,[13],0.99
same,normalized growth,[14],0.842
same,normalized growth,[15],0.847
same,normalized growth,[16],0.872
same,normalized growth,[17],0.976
same,normalized growth,[18],0.934
same,normalized growth,"S. cerevisiae deletion strains, locus YMR307W, strain GAS1, hits give low values",0.651 (active)
same,normalized growth,[19],0.982
same,normalized growth,[20],0.984
same,normalized growth,[21],0.825 (active)
same,normalized growth,[22],1
same,normalized growth,[23],0.778 (active)
same,normalized growth,[24],0.8 (active)
same,normalized growth,[25],0.821 (active)
same,normalized growth,[26],0.894
same,normalized growth,"S. cerevisiae strains, strain wild type, hits give low values",0.956
Clc1cc(Cl)cc(Br)c1,normalized growth,[3],1.03
same,normalized growth,[4],1.02
same,normalized growth,[1],1.02
same,normalized growth,[5],1.02
same,normalized growth,[6],1.04
same,normalized growth,[7],1.03
same,normalized growth,[8],1.01
same,normalized growth,[2],1.1
same,normalized growth,[9],1.05
same,normalized growth,[10],1.01
same,normalized growth,[11],1
same,normalized growth,[12],1.09
same,normalized growth,[13],1.02
same,normalized growth,[14],1.14
same,normalized growth,[15],1.07
same,normalized growth,[16],1.04
same,normalized growth,[17],1.02
same,normalized growth,[18],1.02
same,normalized growth,[19],1.02
same,normalized growth,[20],1.01
same,normalized growth,[21],1.08
same,normalized growth,[22],1.02
same,normalized growth,[23],1.05
same,normalized growth,[24],1.03
same,normalized growth,[25],1.04
same,normalized growth,[26],1.16
